Measurements published in PubChem BioAssay AID651717 (Broad Institute, 2012).
About 950 (79%) of roughly 1,200 compounds were called active. The set was probably picked from earlier hits. Only a sample is shown. Results with a measured potency or affinity are listed apart. Values without a mark were called inactive.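 How the source made its calls: active means signal rises and fitted curve reaches 40% activity at or below the top valid tested dose, in every replicate test; inconclusive means replicate tests give mixed calls; inactive means the rest, including activity in the opposite direction.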

Test: Bmi1-luciferase reporter activators in mESC, dose response, esBAF inhibitor project, mouse embryonic stem cells, cherry-pick (AID 651717);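 further: luciferase knocked into Bmi1 locus with EF-1a renilla as cell number control; rising ratio signals esBAF inhibition which derepresses Bmi1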
Details: firefly/renilla ratio, 24 h, stronger effect = higher value; at 35 µM unless noted
For `C[C@@H]1CN([C@@H](C)CO)C(=O)c2c(c3ccccc3n2C)-c2ccccc2CO[C@H]1CN(C)C(=O)Nc1ccc2c(c1)OCO2`, the max activity was -5.95% [at 1.1 µM]. With `C[C@H]1CN([C@@H](C)CO)C(=O)Cc2cc(NC(=O)C3CCCCC3)ccc2O[C@@H]1CN(C)C(=O)Nc1ccc2c(c1)OCO2` the max activity was -4.16% [at 2.1 µM]. Molecule `C[C@@H]1CN([C@H](C)CO)C(=O)Cc2cc(NC(=O)C3CCCCC3)ccc2O[C@H]1CN(C)C(=O)Nc1ccc2c(c1)OCO2` has a max activity of 7.16% [at 1.1 µM]. `C[C@H]1CN([C@@H](C)CO)C(=O)c2cccc(NS(=O)(=O)c3ccccc3)c2O[C@@H]1CN(C)C(=O)Nc1ccc2c(c1)OCO2` gave a max activity of -33.5% [at 30 µM]. `COc1ccc2nc(N(CCN(C)C)C(=O)c3ccc4ncsc4c3)sc2c1` showed a max activity of 43.3% [at 8 µM]. For `C[C@H]1CN([C@@H](C)CO)C(=O)c2cccc(NS(=O)(=O)c3ccccc3)c2O[C@H]1CN(C)C(=O)Nc1ccc2c(c1)OCO2`, the max activity was -6.71%. With `COc1ccc(N(CC(=O)Nc2ccccc2C(N)=O)S(=O)(=O)c2ccc(C)c([N+](=O)[O-])c2)cc1` the max activity was 17% [at 16 µM]. Molecule `COc1ccc(NC(=O)N(C)C[C@H]2OCCCC[C@@H](C)Oc3ccc(NC(=O)Nc4ccc5c(c4)OCO5)cc3C(=O)N([C@H](C)CO)C[C@@H]2C)cc1` has a max activity of 12.1% [at 8 µM]. For `CCOc1ccc2nc(Cl)c(C3CC(c4ccco4)=NN3S(=O)(=O)c3ccccc3)cc2c1` (stereo not given), the max activity was 9.03% [at 1 µM]. In the case of `COC(=O)[C@H]1C[C@@]2(O)CN(S(=O)(=O)c3ccc(C)cc3)C[C@@]2(OC(=O)NCC2CCCCC2)C[C@H]1C(=O)OC`, the max activity is reported as 29.2%. With `CC1CCN(c2nc3ccc(C(=O)NCCCN4CCCCC4C)cc3s2)CC1` (stereo not given) the max activity was -33.5% [at 16 µM]. Molecule `C[C@@H]1CN([C@H](C)CO)C(=O)c2cc(NC(=O)Nc3ccc4c(c3)OCO4)ccc2O[C@@H](C)CCCCO[C@H]1CN(C)S(=O)(=O)c1cn(C)cn1` has a max activity of 5.01% [at 1 µM]. Molecule `CSc1cccc(NC(=O)c2[nH]c(C)c(C(C)=O)c2C)c1` has a max activity of 14.1% [at 8 µM]. `CC1=C(C(=O)OCc2ccccc2)C(c2ccc(Br)cc2)NC(=O)N1CCCCCC(=O)O` (stereo not given) showed a max activity of 11.1% [at 16 µM]. In the case of `C[C@@H]1CCCCO[C@H](CN(C)C(=O)Nc2cccc3ccccc23)[C@H](C)CN([C@@H](C)CO)C(=O)c2cc(NC(=O)CCC(F)(F)F)ccc2O1`, the max activity is reported as 26.7% [at 1 µM]. `COc1ccc(-c2cc(C(=O)Nc3cc(OC)cc(C(=O)Nc4cccc(C(F)(F)F)c4)c3)[nH]n2)cc1` showed a max activity of 9.94% [at 4.2 µM]. Work on `CCOC(=O)COc1c(OC)cc(Cl)cc1C1Nc2ccccc2C(=O)N1c1cccc(C)c1` (stereo not given) yielded a max activity of 28.5%. `O=C(Nc1ccc(Cc2ccc(NC(=O)Nc3cccnc3)cc2)cc1)Nc1cccnc1` showed a max activity of 25.6% [at 16 µM]. With `Cc1ccc(NCC(=O)N/N=C\C(Br)=C\c2ccccc2)cc1` the max activity was 8.26% [at 16 µM]. For `CC=Cc1ccc2n(c1=O)C[C@H]1[C@H](CO)[C@@H](C(=O)Nc3ccc(-c4ccccc4)cc3)N(CC)[C@@H]21` (mixture of isomers), the max activity was 5.58% [at 0.26 µM]. `CC=Cc1ccc2n(c1=O)C[C@@H]1[C@@H](CO)[C@H](C(=O)Nc3ccc(-c4ccccc4)cc3)N(C)[C@H]21` (mixture of isomers) gave a max activity of -24.6%. Molecule `CC(=O)c1ccc(N(C(=O)Cc2c[nH]c3ccccc23)C(C(=O)NC2CCCCC2)c2cccs2)cc1` (stereo not given) has a max activity of -9.23%. Molecule `Cc1ccc2c(c1)Sc1ccccc1CC2=O` has a max activity of 16.2%. Work on `Cn1c(SCc2nc3ccccc3s2)nnc1-c1ccc2c(c1)OCO2` yielded a max activity of 27.7%. For `O=C1Nc2ccccc2N=C(c2ccc3c(c2)OCO3)C1N(CCc1ccccc1)C(=O)CSc1ncccn1` (stereo not given), the max activity was -16.9%. With `C[C@@H]1CN([C@@H](C)CO)C(=O)c2cc(NC(=O)Nc3ccc4c(c3)OCO4)ccc2O[C@@H](C)CCCCO[C@H]1CN(C)Cc1ccncc1` the max activity was -10.2% [at 0.5 µM]. Work on `Cc1ccc2nc(NC(=O)CCNS(=O)(=O)c3cccs3)sc2c1` yielded a max activity of 37.2%. In the case of `CNC[C@@H]1OCCCC[C@H](C)Oc2ccc(NS(=O)(=O)c3ccc(C)cc3)cc2C(=O)N([C@H](C)CO)C[C@H]1C`, the max activity is reported as -8.01% [at 1.1 µM]. For `O=C1NC(Cc2ccc(O)cc2)c2nc3ccc(Br)cc3c(=O)n2-c2cc3ccccc3cc21` (stereo not given), the max activity was 6.63% [at 8 µM]. `C[C@@H]1CCCCO[C@@H](CN(C)Cc2ccncc2)[C@H](C)CN([C@@H](C)CO)C(=O)c2cc(NC(=O)Nc3ccc4c(c3)OCO4)ccc2O1` gave a max activity of -10.3% [at 0.5 µM]. Work on `Cc1ccc(NC(=O)c2ccccc2F)c(NC(=O)c2ccccc2F)c1` yielded a max activity of 39.1% [at 16 µM]. Molecule `CN(CC(=O)Nc1ccc(Cl)c(S(=O)(=O)N(C)C)c1)Cc1ccccc1` has a max activity of 16.8% [at 1 µM]. `C[C@@H]1CN([C@H](C)CO)C(=O)c2cccc(NC(=O)Nc3ccc4c(c3)OCO4)c2O[C@H]1CN(C)S(=O)(=O)c1cccs1` showed a max activity of 36.7% [at 1 µM]. For `CN1C(=O)c2cc(NC(=O)c3ccc(C#N)cc3)ccc2OC[C@H]2O[C@@H](CC(=O)NC3Cc4ccccc4C3)CC[C@@H]21`, the max activity was -7.14%. In the case of `Cc1c(CC(C)C)nc(N)c(C#N)c1-c1ccccc1`, the max activity is reported as 8.97% [at 16 µM]. For `CC1CC(C)(C)CC2(C1)NC(=O)N(CC(=O)OCC(=O)Nc1cc(S(=O)(=O)N3CCCCC3)ccc1Cl)C2=O` (stereo not given), the max activity was 16.1% [at 0.5 µM]. `CCc1ccc(C(=O)CN2C(=O)NC3(CCCCCC3)C2=O)cc1` gave a max activity of 32.8%. With `COc1ccc(C(=O)N2CCN(c3ccc(C(C)=O)cc3)CC2)cc1S(=O)(=O)N1CCCC1` the max activity was 26.7% [at 2.1 µM]. For `COc1ccc(CCNC(=O)CSc2nc3ccsc3c(=O)n2Cc2ccccn2)cc1OC`, the max activity was 23.9%. With `Cc1ccc(S(=O)(=O)Nc2cccc3c2O[C@@H](CN(C)C(=O)Nc2ccc4c(c2)OCO4)[C@@H](C)CN([C@@H](C)CO)C3=O)cc1` the max activity was -17.3%. In the case of `CC(=O)N(C)c1ccc(NCc2cc(=O)oc3cc(C)c(O)cc23)cc1`, the max activity is reported as 19.2%. Molecule `COc1ccc2cc(C(=O)c3ccccc3)c(=O)oc2c1` has a max activity of 32.6% [at 4.2 µM]. `C[C@@H]1CN([C@@H](C)CO)C(=O)c2cc(NC(=O)Nc3ccc4c(c3)OCO4)ccc2O[C@@H](C)CCCCO[C@@H]1CN(C)S(=O)(=O)c1cn(C)cn1` gave a max activity of -11% [at 0.5 µM]. In the case of `CC1CCN(c2ccc3c(c2)S(=O)(=O)c2cccc(C(=O)NCc4ccc(F)cc4)c2C3=O)CC1`, the max activity is reported as 27.9%. Work on `CCC(SC1=Nc2ccccc2C2=NC(CC(C)C)C(=O)N12)C(=O)Nc1ccc2c(c1)OCO2` (stereo not given) yielded a max activity of -19.3%. With `Cc1ccc(S(=O)(=O)N(C)C[C@H]2OCCCC[C@H](C)Oc3ccc(NC(=O)Nc4ccc5c(c4)OCO5)cc3C(=O)N([C@H](C)CO)C[C@H]2C)cc1` the max activity was 10.8% [at 16 µM]. `Cc1ccc(S(=O)(=O)Nc2cccc3c2O[C@H](CN(C)C(=O)Nc2ccc4c(c2)OCO4)[C@H](C)CN([C@H](C)CO)C3=O)cc1` showed a max activity of -21.3%. In the case of `C[C@H](CO)N1C[C@H](C)[C@@H](CN(C)C(=O)Nc2ccc3c(c2)OCO3)OCCCC[C@H](C)Oc2ccc(NC(=O)c3ccncc3)cc2C1=O`, the max activity is reported as -9% [at 0.26 µM]. For `CN(C)c1ccc(C(=O)Nc2cccc(S(=O)(=O)N3CCCC3)c2)cc1`, the max activity was 25% [at 16 µM]. `C[C@H]1CN([C@@H](C)CO)C(=O)Cc2cc(NC(=O)Nc3ccc4c(c3)OCO4)ccc2O[C@H]1CN(C)Cc1ccccc1` gave a max activity of 12.3% [at 8 µM]. For `C[C@H]1CN([C@@H](C)CO)C(=O)Cc2cc(NC(=O)Nc3ccc4c(c3)OCO4)ccc2O[C@@H]1CN(C)Cc1ccccc1`, the max activity was -4.95% [at 2.1 µM]. In the case of `CCn1c(=N)n(CC(=O)c2ccc(Br)s2)c2ccccc21`, the max activity is reported as 15.9%. For `CN(C)c1ccc(-c2nnn(Cc3ccccc3Br)n2)cc1`, the max activity was -12.5%. With `CCOC(=O)c1cc(-c2sc(NC(=O)c3ccccc3)nc2C)n(-c2ccc(Br)cc2)n1` the max activity was 24%. `O=C(c1ccc2ccccc2c1O)N1CCCCC1` gave a max activity of -23.4%. `C[C@@H]1CN([C@@H](C)CO)C(=O)c2cc(NS(=O)(=O)c3ccc(F)cc3)ccc2O[C@H]1CN(C)C(=O)Nc1ccc2c(c1)OCO2` showed a max activity of -5.95% [at 0.5 µM]. Molecule `Cc1ccc(S(=O)(=O)NCc2ccccc2)cc1C(=O)NC1CCC(C)CC1` (stereo not given) has a max activity of 29.1% [at 4.2 µM]. `CN(C)Cc1c(C(=O)N/N=C/c2ccccc2OCc2c(F)cccc2Cl)nnn1-c1nonc1N` showed a max activity of 19.7% [at 4.2 µM]. With `C[C@H](CO)N1C[C@H](C)[C@@H](CN(C)S(=O)(=O)c2cn(C)cn2)OCCCC[C@H](C)Oc2ccc(NC(=O)Nc3ccc4c(c3)OCO4)cc2C1=O` the max activity was 18.2%. `C[C@H]1CCCCO[C@@H](CN(C)C(=O)Nc2ccccc2)[C@@H](C)CN([C@@H](C)CO)C(=O)c2cc(NC(=O)Nc3ccc4c(c3)OCO4)ccc2O1` showed a max activity of 11.1% [at 4.2 µM].
